High-throughput results as filed in PubChem BioAssay.
FMDV inh: foot and mouth disease virus antiviral activity. 1.2% of 410,000 active. Potency, µM (highest dose often 57.9 µM), for inactives: at the top dose activity change, negative = inhibition, actives largely listed as inhibitors. FMDV antiviral cell-based qHTS; calls by dose curve; tested in HEK293T cells; further: read-out not given here; potency means the concentration at half of the fitted maximal effect; on the % scale 0 is the no-effect control and ±100 the full control effect; nearly all actives have a fitted effect of over 45% in size
Sm TGR block: blocks Schistosoma mansoni thioredoxin glutathione reductase; purified TGR, DTNB reduction, TNB absorbance 405 nm; AID 485364; 3% of 360,000 active; Q962Y6; Potency, µM (highest dose often 114 µM), for the others: at the highest dose activity change, negative = inhibition, most hits filed as inhibitors; active means well fitted inhibition curve with a large enough effect; inconclusive means small, poorly fitted or top-dose-only effect; inactive means no such curve, though single readings can be large or run the other way; further: potency means the concentration at half of the fitted maximal effect; on the % scale 0 is the no-effect control and ±100 the full control effect; nearly all actives have a fitted effect of over 60% in size
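First, TGR (20 nM dispensed) and NADPH were mixed with compound. Second, a 15 min room-temperature incubation followed. Third, further NADPH and then DTNB were added to start the reaction. Finally, TNB absorbance was monitored kinetically.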
Shiga toxin inh: blocks Shiga toxin action in Vero cells. Vero cells, Shiga toxin protein synthesis inhibition reporter. inhibition, % at 38.7 µM. 9.2% of 290,000 active. AID 2315; in the data active means inhibition mostly above about 28%, no sharp cut-off; inactive means mostly below about 43%; further: 0% is about no effect
Cycloheximide cs: counter-screen hit for Shiga toxin inhibitors, cycloheximide; 12% of 300,000 active; cell reporter, cycloheximide protein synthesis inhibition counterscreen; max response, %; in the data active means max response mostly above about 13%, no sharp cut-off; inactive means mostly below about 14%; further: read at 38.3 µM for the half of the compounds with a filed dose; 0% is about no effect
* marks the source's active call; other numbers are inactive results; ? = inconclusive; · = not tested or not shown; [ ] = remark or other dose. Hits are enriched below; roughly 12% of the tested compounds scored in any of these assays.

SMILES | FMDV inh | Sm TGR block | Shiga toxin inh | Cycloheximide cs
CCOC(=O)C1CCCN(c2nc3c(S(=O)(=O)c4ccc(C)c(C)c4)nnn3c3ccc(Cl)cc23)C1 (configuration not stated) | -9.7% | -2.8% | · | ·
CCOC(=O)c1cccc(NC(=O)COc2ccc3c(C)cc(=O)oc3c2)c1 | 0.9% | -1.3% | · | ·
O=C(COC(=O)/C=C/c1ccc2c(c1)OCO2)NC1CC1 | 0.0% | -16.8% | 32.1 | 7.7
CCC(=O)N(Cc1ccco1)c1nc(-c2ccccc2)cs1 | 6.2% | -13.3% | 2.6 | -5.5
Cc1cccc(C(=O)O/N=C(\N)Cc2ccc([N+](=O)[O-])cc2)c1 | -25.0% | 28.2% | 21.5 | 11.5
Cc1ccc(-c2csc3ncnc(SCC(N)=O)c23)cc1 | -25.9% | · | 22.0 | 6.4
CC(=O)C(Cc1ccc(Cl)nc1)Cc1ccc(Cl)nc1 | 2.4% | 14.1% | 3.1 | 2.1
CCc1ccc(C2CC(=O)c3c([nH]c(C(=O)OC4CCC(C)CC4)c3C)C2)cc1 (configuration not stated) | -18.6% | 1.5% | · | ·
CCOc1ccc2oc(=O)cc(CN3CCN(C(=O)c4ccc(Cl)cc4)CC3)c2c1 | -20.9% | -7.5% | · | ·
C/C(CC(=O)Nc1ccccn1)=N\NC(=O)C(=O)Nc1cccc(C)c1 | -3.6% | 25.6% | 15.2 | -0.6
Cc1ccccc1-c1cc(=O)c2c(O)cccc2o1 | 9.2% | 1.8% | 28.4* | 22.5*
CCOC(=O)C1CCN(c2c(C(=O)c3ccc(OCC)cc3)cnc3ccc(OC)cc23)CC1 | ? | -5.2% | · | ·
O=C(/C=C/c1ccccc1)Nc1ccc(N2CCCCC2)cc1 | 11.1% | -1.6% | 31.1 | 26.3*
COc1ccc(/C=C/C(=O)c2ccccn2)cc1 | 5.1% | ? | 42.6 | 23.6*
Cc1ccccc1NC(=O)CSc1ccncc1 | 4.9% | -2.1% | 26.0 | 13.9*
CC(C)(O)C1Cc2cc(/C=C/C(=O)O)c(O)cc2O1 (configuration not stated) | 22.7% | 0.224µM* | -5.1 | -3.1
COC(=O)c1cccc(-n2c(CCC(=O)O)ccc2-c2ccc(OC)cc2)c1 | -22.6% | 12.6µM* | · | ·
O=C(NCCc1cccs1)C1CC(c2ccccc2[N+](=O)[O-])=NO1 (configuration not stated) | 71.2% | 10.9% | 74.1* | 16.4*
C/C(=N\NC(=O)c1cccc(Br)c1)c1cccnc1 | -5.9% | 8.0% | 50.6* | 23.5*
Cn1cc(S(=O)(=O)N2CCOCC2)cc1C(=O)Nc1ccc(Cl)cc1 | 0.0% | -23.0% | 38.6* | 7.7
Cc1ccc(-c2cc(NC(=O)C(C)Oc3ccc(C)c(C)c3)on2)cc1 (configuration not stated) | -18.2% | 11.7% | · | ·
Cc1ccc(CN2CCN(/N=C/c3cc(Br)cc(Br)c3O)CC2)cc1 | -26.0% | -4.1% | -6.0 | -3.8
Nc1c(C(=O)Nc2ccccc2Cl)nnn1-c1ccc2c(c1)OCCO2 | 9.7% | -9.8% | 65.3* | 33.3*
O=C1C2C3C=CC(C3)C2C(=O)N1c1cccc(-c2nc3ccccc3o2)c1 (configuration not stated) | -10.2% | 16.2% | 3.8 | -3.1
COc1ccc(C(=O)c2cn(CC(=O)Nc3ccc4c(c3)OCO4)c3ccc(OC)cc3c2=O)cc1 | -1.0% | -0.8% | · | ·
SMILES | FMDV inh | Sm TGR block | Shiga toxin inh | Cycloheximide cs
CCOc1ccc(C(=O)NCCS(=O)(=O)N2CCN(c3ccccc3F)CC2)cc1OCC | -10.8% | 0.1% | · | ·
CCOc1ccc(NC(=O)C(=S)NC2CCCCC2)cc1 | 45.1% | -6.1% | 36.9 | 22.5*
Cc1nc2ccc(NC(=O)N3CCSCC3)cc2nc1C | 38.8% | 1.3% | 4.4 | -2.8
Cc1cc(=O)c2cc(C(=O)Nc3ccc(C)c(C)c3)ccc2[nH]1 | 16.2% | 0.5% | · | ·
CC(=O)Nc1cccc(-c2csc(Nc3ccc(C)cn3)n2)c1 | -33.3% | 0.6% | 97.6* | 69.0*
Cc1[nH]n(-c2ccccc2)c(=O)c1/C=N/N(c1ccccc1)c1ccccc1 | -27.9% | 0.0% | 19.2 | -4.9
O=C(NNC(=S)Nc1ccccc1Cl)c1ccncc1 | 14.3% | 12.8% | 80.1 | 15.2*
Cc1cc(=O)[nH]c2n[nH]c(-c3ccccc3)c12 | 3.1% | 5.9% | 37.2 | 14.6*
O=C(Nc1cccc([N+](=O)[O-])c1)C1COc2ccccc2O1 (configuration not stated) | 16.2% | ? | 15.1 | 11.3*
NC(=O)c1ccc(NC(=O)C#Cc2ccccc2)cc1 | -5.8% | ? | 56.1* | 34.8*
COc1ccccc1CNC(=O)c1cc2sccc2n1Cc1ccc(Cl)cc1 | -16.4% | 10.3% | · | ·
Cc1cc(NCCN2CCOCC2)c2ccc3ccccc3c2n1 | 3.7% | -10.5%[57.1 µM] | 84.4* | 23.0*
Cc1ccc(NC(=O)CN2C(=O)COc3ccc(S(=O)(=O)N4CCCCCC4)cc32)c(C)c1 | 1.7% | 44.4% | · | ·
CSCC[C@H](NC(=O)[C@H](CC(C)C)N1CCC(NC(=O)[C@@H](NC(=O)[C@H](Cc2ccccc2)NC(=O)[C@H](CO)NC(=O)[C@H](CC(=O)O)NC(=O)[C@@H](N)CCCCN)C(C)C)C1=O)C(N)=O (some centres not stated) | · | · | -4.4 | -10.3
CCOC(=O)C(=CN=C(N)Nc1nc2ccccc2o1)C(=O)OCC | 40.2% | 3.3% | 31.4* | 13.5*
O=C(c1ccc(-c2cccc(Cl)c2Cl)o1)N1CCOCC1 | 13.7% | ? | 133.1* | 37.2*
Cc1oc(=O)c(NC(=O)c2ccc(Cl)cc2)cc1C(=O)c1ccccc1 | ? | 3.98µM* | 132.0* | 65.2*
Cc1ccc(C)c(C(=O)COC(=O)C(C)N2C(=O)C3C4CCC(C4)C3C2=O)c1 (configuration not stated) | -13.7% | 22.4µM* | 10.2 | 18.4
CC(C)(C)c1ccc(C(=O)Nc2cccc(-n3cnnn3)c2)cc1 | 10.0% | -9.8% | 34.1* | 24.3*
CCc1ccc(NC(=O)C2CCCN(S(=O)(=O)c3ccc(F)cc3)C2)cc1 (configuration not stated) | ? | 3.5% | · | ·
CC(=O)Nc1ccc2c(c1)CCc1ccccc1-2 | 32.3% | -13.7% | 96.9* | 46.5*
Cc1ccc(NC(=O)NN2CCOCC2)cc1 | 25.1% | 5.1% | 29.2 | 16.0*
Cc1nc2ccc(NC(=O)N3CCN(c4ccccn4)CC3)cc2s1 | -24.4% | 3.6% | 70.1 | 6.6
COC(=O)c1cc(CSc2nc3ccccc3[nH]2)oc1C | -23.3% | -16.7% | 36.2* | 32.3*
Cc1ccc(C)c(N2CCN(C(=O)c3ccc(CS(=O)(=O)c4ccccc4C)o3)CC2)c1 | ? | 25.1µM* | -8.8 | -0.8
SMILES | FMDV inh | Sm TGR block | Shiga toxin inh | Cycloheximide cs
Cc1ccc(S(=O)(=O)N2CCCc3cc(NS(=O)(=O)c4ccccc4)ccc32)cc1 | 0.9% | 9.8% | · | ·
O=C1C=CC(=O)N1c1ccc(O)cc1 | -26.6% | 0.891µM* | 0.8 | 7.3
CC(=O)SC1CC(=O)N(c2ccc(C(C)(C)C)cc2)C1=O (configuration not stated) | 5.5% | ? | 10.8 | 4.4
C=C(C)C1COc2cc3oc(=O)ccc3cc2O1 (configuration not stated) | 37.6% | · | · | ·
C=C(C)C(=O)OC1(C(F)(F)F)Oc2cc(C)ccc2NC1=O (configuration not stated) | -29.1% | 39.8µM* | 93.0* | 55.7*
CCOC(=O)CSc1nc2ccccc2n2cnnc12 | 2.9% | 50.1µM* | -5.3 | 7.3
